Laboratory results: PubChem BioAssay (NCI)
The panel holds about 83,000 compounds, 20% with a hit somewhere; the sample as a whole holds those more often.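 How to read the values: 0–100, growth inhibition (40 = 60% inhibited); 0, no net growth; -100 to 0, cell death (-40 = 40% of starting cells died; -100 = all dead).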 A number with no mark means an inactive call. Activity calls are given as the source filed them. How the source made its calls: active means growth percent below 10; inactive means the rest.

Test system: SF-268 CNS
Experiment: NCI-60 one-dose screen, 48 h (100 = growth as untreated, 0 = no growth, -100 = all killed)
Conditions: 10 µM unless noted

SMILES	growth
CC1(C)c2[nH]c3ccccc3c2C[C@]2(C)[C@H]3CC=C4[C@@H]5C[C@@](C)(C(N)=O)CC[C@]5(C)CC[C@@]4(C)[C@]3(C)CC[C@@H]12	73.2%
CCCCCOc1ccc(C(=O)/C(Br)=C/C(=O)O)cc1	97.5%
CC(C)N1CCN(Cc2ccc3c(NNC(=O)c4ccccc4)nc4cc(F)ccc4n23)CC1	24.1%
N#Cc1cccc(NC(=O)c2oc3ccccc3c2-c2cnn(-c3ccccc3)c2)c1	92.4% [50 µM]
Cc1cccc(N2CCN(CC(O)COc3ccc(Cl)cc3)CC2)c1 (centres undefined)	105%
CCOC(=O)c1c(C)nc2c(c1N)CC(=O)N2Cc1cc(F)cc(Cl)c1	95.8%
C[C@@H]1CCC[C@H]1CC(N)C(=O)O (some centres undefined)	105%
O=CC1(C2(C=O)c3ccccc3-c3ccccc32)c2ccccc2-c2ccccc21	-46.9% (active)
O=C1Nc2ccc(I)cc2C1=O	110%
CN1CCN(c2ccc(NC(=O)c3nc4ccc5[nH]ncc5c4c4c3CCCC4)cc2C(F)(F)F)CC1	78%
CN(C)C1CCN(Cc2ccc(NC(=O)c3cncc(C#Cc4cnc(N)c5ncccc45)c3)cc2C(F)(F)F)CC1	81.3%
COc1ccc(C/C(C)=C(/c2ccc(OCCN3CCCCC3)cc2)c2ccc(OC(=O)NCc3ccccc3)cc2)cc1	-76.6% (active)
COc1ccccc1NC(=O)Cn1cc(CN2CCN(c3ccnc4cc(Cl)ccc34)CC2)nn1	84%
N=C(N)c1ccc(-c2ccc(-c3ccc(F)cc3)o2)o1	30%
CN1C(=O)/C(=C/c2ccc(C(=O)Nc3ncc(Cc4ccc(Cl)cc4)s3)cc2)SC1=S	56.8%
CCCCCC(=O)OCC(=O)O[C@@H]1C[C@]2(C(C)C)O[C@@]1(C)[C@@H]1CC[C@@H](C)[C@H]1[C@@H]2OC(=O)/C=C/c1ccccc1	54.4%
CC(=O)N(N=Nc1ccccc1)c1cccc2ccccc12	92.8%
COc1ccc(/C=C2\C(=O)N=C3N2NC(c2cc(Br)ccc2O)C=C(C)N3c2ccccc2)cc1 (centres undefined)	100%
CC(C)(C)[Si](C)(C)O[C@H]1C(=O)C=CN2CC=C[C@@H]12	101% [100 µM]
C=C1C(=O)O[C@H]2[C@H]1CC/C(COC(=O)CSCCSCC(=O)OC/C1=C/CC[C@@]3(C)O[C@H]3[C@H]3OC(=O)C(=C)[C@@H]3CC1)=C\CC[C@@]1(C)O[C@@H]21	16.7%
Brc1ccc2[nH]cc(-c3nonc3-c3c[nH]c4ccccc34)c2c1	44.9%
COc1cccc(NC(=O)Cn2cc(CN3CCN(c4ccnc5cc(Cl)ccc45)CC3)nn2)c1	84.7%
CCOc1ccc(NC(=O)CSc2oc(-c3ccccc3)nc2S(=O)(=O)c2ccc(F)cc2)cc1	60.2%
O=C1Nc2ccc(Br)cc2/C1=N/c1n[nH]c(=S)s1	91.5%
COc1ccc(C(=O)C2C(c3ccc(OC)cc3)CN(C)C23C(=O)Nc2ccccc23)cc1 (centres undefined)	89.7%
Cc1noc(C)c1C(=O)OCc1coc2ccccc2c1=O	79.8%
C[C@]12CC[C@@H]3c4ccc(O)c([N+](=O)[O-])c4CC[C@H]3[C@@H]1CCC2=O	66.7%
COc1cccc([C@H]2c3[nH]c4ccccc4c3C[C@H]3C(=O)N(CCCCCCC(=O)NO)CC(=O)N23)c1	88.4%
CO/N=C(/C)c1ccc(NC(=O)CSc2nnc(-c3ccncc3)n2-c2ccccc2)cc1	13.4%

Test system: SF-295 CNS
Experiment: as above
Conditions: 10 µM unless noted

SMILES	growth
O=C1c2cccc3cccc(c23)C(=O)N1N1C(=O)c2cccc3c(N4CCOCC4)ccc(c23)C1=O	90.7%
CCO/C=N/C1=C(C#N)C(c2ccc(OC)cc2)c2sc3c(F)cccc3c2O1 (centres undefined)	16.6%
Cc1ccc(CNc2ccc(Cl)cc2NCc2ccc(C)c(O)c2)cc1O	74.2%
O=C(c1ccc(-c2nc(CSc3nc4ccccc4s3)no2)cc1)N1CCSCC1	40.6%
C/C(=C(/c1ccc(Cl)cc1)c1ccc(OCCN2CCCC2)cc1)c1ccc(Cl)cc1	100%
CC[C@]12C=CCN3CC[C@@]4(c5cc(NC(=O)CCC(=O)OCc6cn(Cc7ccc(F)cc7)nn6)c(OC)cc5N(C)[C@H]4[C@@](O)(C(=O)OC)[C@@H]1OC(C)=O)[C@@H]32	103%
C=C(C)[C@@H]1CC[C@]2(C(=O)O)CC[C@]3(C)[C@H](CC[C@@H]4[C@@]5(C)C[C@@H](Cc6cn(CCO[C@@H]7O[C@H](COC(C)=O)[C@H](OC(C)=O)[C@H](OC(C)=O)[C@H]7OC(C)=O)nn6)[C@H](O)C(C)(C)[C@@H]5CC[C@]43C)[C@@H]12	76.7%
C=CCn1c(SCC(=O)Nc2ccc(C(=O)/C=C/c3ccc(Cl)cc3)cc2)nnc1-c1cc(-c2ccc(S(N)(=O)=O)cc2)nc2ccccc12	97.5%
CCOC(=O)C1=NN(c2ccccc2)C(=O)/C1=C\N1C(=O)CC(=O)NC1=S	103%
CC12CCC3c4ccccc4CCC3(CO1)C2 (centres undefined)	77.2%
O=C1CC(N2C(=O)/C(=C/C(Cl)=C\c3ccc([N+](=O)[O-])cc3)SC2=S)C(=O)N1c1ccc(Cl)cc1 (centres undefined)	40.7%
CC1(C)c2[nH]c3ccccc3c2C[C@]2(C)[C@H]3CC=C4[C@@H]5C[C@@](C)(C(N)=O)CC[C@]5(C)CC[C@@]4(C)[C@]3(C)CC[C@@H]12	53.6%
CCCCCOc1ccc(C(=O)/C(Br)=C/C(=O)O)cc1	112%
CC(C)N1CCN(Cc2ccc3c(NNC(=O)c4ccccc4)nc4cc(F)ccc4n23)CC1	16.5%
N#Cc1cccc(NC(=O)c2oc3ccccc3c2-c2cnn(-c3ccccc3)c2)c1	74% [50 µM]
Cc1cccc(N2CCN(CC(O)COc3ccc(Cl)cc3)CC2)c1 (centres undefined)	82.3%
CCOC(=O)c1c(C)nc2c(c1N)CC(=O)N2Cc1cc(F)cc(Cl)c1	85.9%
C[C@@H]1CCC[C@H]1CC(N)C(=O)O (some centres undefined)	106%
O=CC1(C2(C=O)c3ccccc3-c3ccccc32)c2ccccc2-c2ccccc21	-59.8% (active)
O=C1Nc2ccc(I)cc2C1=O	99.1%

SMILES	growth
CN1CCN(c2ccc(NC(=O)c3nc4ccc5[nH]ncc5c4c4c3CCCC4)cc2C(F)(F)F)CC1	97.9%
CN(C)C1CCN(Cc2ccc(NC(=O)c3cncc(C#Cc4cnc(N)c5ncccc45)c3)cc2C(F)(F)F)CC1	93.9%
COc1ccc(C/C(C)=C(/c2ccc(OCCN3CCCCC3)cc2)c2ccc(OC(=O)NCc3ccccc3)cc2)cc1	-94.8% (active)
COc1ccccc1NC(=O)Cn1cc(CN2CCN(c3ccnc4cc(Cl)ccc34)CC2)nn1	100%
N=C(N)c1ccc(-c2ccc(-c3ccc(F)cc3)o2)o1	31.4%
CN1C(=O)/C(=C/c2ccc(C(=O)Nc3ncc(Cc4ccc(Cl)cc4)s3)cc2)SC1=S	33%
CCCCCC(=O)OCC(=O)O[C@@H]1C[C@]2(C(C)C)O[C@@]1(C)[C@@H]1CC[C@@H](C)[C@H]1[C@@H]2OC(=O)/C=C/c1ccccc1	90.2%
CC(=O)N(N=Nc1ccccc1)c1cccc2ccccc12	68.2%
COc1ccc(/C=C2\C(=O)N=C3N2NC(c2cc(Br)ccc2O)C=C(C)N3c2ccccc2)cc1 (centres undefined)	101%
CC(C)(C)[Si](C)(C)O[C@H]1C(=O)C=CN2CC=C[C@@H]12	94.1% [100 µM]
C=C1C(=O)O[C@H]2[C@H]1CC/C(COC(=O)CSCCSCC(=O)OC/C1=C/CC[C@@]3(C)O[C@H]3[C@H]3OC(=O)C(=C)[C@@H]3CC1)=C\CC[C@@]1(C)O[C@@H]21	67.2%
Brc1ccc2[nH]cc(-c3nonc3-c3c[nH]c4ccccc34)c2c1	33.3%
COc1cccc(NC(=O)Cn2cc(CN3CCN(c4ccnc5cc(Cl)ccc45)CC3)nn2)c1	87.5%
CCOc1ccc(NC(=O)CSc2oc(-c3ccccc3)nc2S(=O)(=O)c2ccc(F)cc2)cc1	50%
O=C1Nc2ccc(Br)cc2/C1=N/c1n[nH]c(=S)s1	101%
COc1ccc(C(=O)C2C(c3ccc(OC)cc3)CN(C)C23C(=O)Nc2ccccc23)cc1 (centres undefined)	90.6%
Cc1noc(C)c1C(=O)OCc1coc2ccccc2c1=O	104%
C[C@]12CC[C@@H]3c4ccc(O)c([N+](=O)[O-])c4CC[C@H]3[C@@H]1CCC2=O	98.7%
COc1cccc([C@H]2c3[nH]c4ccccc4c3C[C@H]3C(=O)N(CCCCCCC(=O)NO)CC(=O)N23)c1	87.5%
CO/N=C(/C)c1ccc(NC(=O)CSc2nnc(-c3ccncc3)n2-c2ccccc2)cc1	33%
